{
  "source": "the supplement of paper PMC11732987",
  "about": "“Enantioselective OTUD7B fragment discovery through chemoproteomics screening and high-throughput optimisation” (Communications Chemistry, 2025)",
  "assay_in_all_cases": "log2 ratio of Biotin-Ahx-Ub-VS probe labelling (fragment/DMSO); higher = less target engagement (more negative = stronger competition), active = hit call of the paper (q ≤ 0.05, log2 ratio ≤ -1)",
  "conditions_in_all_cases": "compound concentration: 200 uM; treatment time: 3 h",
  "key": {"[1]": {"target": "T1, OTUD6B (UniProt Q8N6M0)", "T1 sequence (whole entry)": "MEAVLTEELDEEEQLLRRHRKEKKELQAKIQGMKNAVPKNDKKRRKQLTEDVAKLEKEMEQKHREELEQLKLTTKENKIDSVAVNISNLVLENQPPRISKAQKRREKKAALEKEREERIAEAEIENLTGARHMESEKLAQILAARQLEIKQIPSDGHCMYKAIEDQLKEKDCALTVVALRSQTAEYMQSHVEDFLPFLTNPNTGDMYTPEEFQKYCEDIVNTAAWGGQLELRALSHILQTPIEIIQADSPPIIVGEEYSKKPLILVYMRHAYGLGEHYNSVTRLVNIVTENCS", "method_in_brief": "(§1)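 HEK293T lysate, 495 µg per sample in Tris/CHAPS/IGEPAL buffer with protease inhibitors, was treated in triplicate with fragment at 200 µM or vehicle for 3 h and then with Biotin-Ahx-Ub-VS at 0.5 µM final for 1 h. Labelled DUBs were NeutrAvidin-enriched, digested with LysC and trypsin, and run by diaPASEF LC-MS/MS. Spectronaut label-free quantities were global-median-normalised, and values are average log2 fragment/vehicle ratios by unpaired t-test on proteins with ≥2 unique peptides.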"}, "[2]": {"target": "T2, OTUD7B (UniProt Q6GQQ9)", "T2 sequence (whole entry)": "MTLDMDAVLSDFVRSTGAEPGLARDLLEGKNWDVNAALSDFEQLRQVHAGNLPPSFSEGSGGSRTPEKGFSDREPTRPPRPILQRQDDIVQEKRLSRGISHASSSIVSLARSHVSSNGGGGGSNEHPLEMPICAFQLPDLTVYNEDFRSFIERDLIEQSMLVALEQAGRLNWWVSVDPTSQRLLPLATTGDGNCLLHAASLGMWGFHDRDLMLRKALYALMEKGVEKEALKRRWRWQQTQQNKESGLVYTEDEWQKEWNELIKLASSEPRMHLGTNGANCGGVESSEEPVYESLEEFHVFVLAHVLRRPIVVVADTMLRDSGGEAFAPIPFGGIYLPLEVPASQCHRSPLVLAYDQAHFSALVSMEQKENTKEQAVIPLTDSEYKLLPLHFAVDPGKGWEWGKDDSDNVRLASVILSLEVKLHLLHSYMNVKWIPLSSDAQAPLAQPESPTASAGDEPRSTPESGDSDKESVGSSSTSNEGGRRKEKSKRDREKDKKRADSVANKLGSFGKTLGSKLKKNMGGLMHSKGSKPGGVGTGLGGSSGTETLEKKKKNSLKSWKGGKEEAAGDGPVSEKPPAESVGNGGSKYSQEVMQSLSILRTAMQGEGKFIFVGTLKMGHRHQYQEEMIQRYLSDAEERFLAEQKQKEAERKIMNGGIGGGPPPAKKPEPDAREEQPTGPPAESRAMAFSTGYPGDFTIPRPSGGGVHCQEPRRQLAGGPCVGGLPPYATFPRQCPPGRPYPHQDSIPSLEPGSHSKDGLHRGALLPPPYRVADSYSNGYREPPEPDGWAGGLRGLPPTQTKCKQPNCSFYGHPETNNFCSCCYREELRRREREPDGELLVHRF", "method_in_brief": "as §1"}, "[3]": {"target": "PRPF8 (UniProt Q6P2Q9)", "method_in_brief": "as §1"}, "[4]": {"target": "T3, PSMD7 (UniProt P51665)", "T3 sequence (whole entry)": "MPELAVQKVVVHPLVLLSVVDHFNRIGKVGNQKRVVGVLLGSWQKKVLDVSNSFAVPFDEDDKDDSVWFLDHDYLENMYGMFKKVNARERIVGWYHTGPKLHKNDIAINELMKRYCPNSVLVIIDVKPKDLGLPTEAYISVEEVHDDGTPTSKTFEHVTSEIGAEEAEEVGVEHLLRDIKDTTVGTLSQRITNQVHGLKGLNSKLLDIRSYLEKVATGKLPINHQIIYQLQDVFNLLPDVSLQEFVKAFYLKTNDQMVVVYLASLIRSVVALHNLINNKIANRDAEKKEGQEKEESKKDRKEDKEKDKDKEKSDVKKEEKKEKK", "method_in_brief": "as §1"}, "[5]": {"target": "UCHL1 (UniProt P09936)", "sequence (P09936 whole entry, looked up)": "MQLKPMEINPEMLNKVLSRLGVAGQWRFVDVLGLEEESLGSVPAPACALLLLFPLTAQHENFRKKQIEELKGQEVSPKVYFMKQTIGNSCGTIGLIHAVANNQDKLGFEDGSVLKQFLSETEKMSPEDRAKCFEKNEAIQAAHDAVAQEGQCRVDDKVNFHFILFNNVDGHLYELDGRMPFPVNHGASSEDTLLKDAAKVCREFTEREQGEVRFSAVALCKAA", "method_in_brief": "as §1"}, "[6]": {"target": "T4, UCHL3 (UniProt P15374)", "T4 sequence (whole entry)": "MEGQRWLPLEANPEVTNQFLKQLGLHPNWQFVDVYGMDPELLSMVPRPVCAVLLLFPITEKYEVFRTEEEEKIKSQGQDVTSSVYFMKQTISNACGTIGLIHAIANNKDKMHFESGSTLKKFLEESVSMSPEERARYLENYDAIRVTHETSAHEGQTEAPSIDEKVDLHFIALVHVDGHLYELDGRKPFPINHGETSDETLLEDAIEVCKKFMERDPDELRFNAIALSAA", "method_in_brief": "as §1"}, "[7]": {"target": "T5, UCHL5 (UniProt Q9Y5K5)", "T5 sequence (whole entry)": "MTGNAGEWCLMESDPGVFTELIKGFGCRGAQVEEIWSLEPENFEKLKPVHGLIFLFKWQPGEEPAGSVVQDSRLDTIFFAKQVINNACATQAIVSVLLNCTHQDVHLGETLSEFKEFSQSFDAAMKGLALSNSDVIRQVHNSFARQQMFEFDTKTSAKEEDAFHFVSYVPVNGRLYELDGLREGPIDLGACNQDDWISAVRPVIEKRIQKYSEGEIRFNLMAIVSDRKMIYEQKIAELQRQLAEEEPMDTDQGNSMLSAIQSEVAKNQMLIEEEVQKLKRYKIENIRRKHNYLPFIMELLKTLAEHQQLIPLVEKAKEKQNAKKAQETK", "method_in_brief": "as §1"}, "[8]": {"target": "USP10 (UniProt Q14694)", "sequence (Q14694 whole entry)": "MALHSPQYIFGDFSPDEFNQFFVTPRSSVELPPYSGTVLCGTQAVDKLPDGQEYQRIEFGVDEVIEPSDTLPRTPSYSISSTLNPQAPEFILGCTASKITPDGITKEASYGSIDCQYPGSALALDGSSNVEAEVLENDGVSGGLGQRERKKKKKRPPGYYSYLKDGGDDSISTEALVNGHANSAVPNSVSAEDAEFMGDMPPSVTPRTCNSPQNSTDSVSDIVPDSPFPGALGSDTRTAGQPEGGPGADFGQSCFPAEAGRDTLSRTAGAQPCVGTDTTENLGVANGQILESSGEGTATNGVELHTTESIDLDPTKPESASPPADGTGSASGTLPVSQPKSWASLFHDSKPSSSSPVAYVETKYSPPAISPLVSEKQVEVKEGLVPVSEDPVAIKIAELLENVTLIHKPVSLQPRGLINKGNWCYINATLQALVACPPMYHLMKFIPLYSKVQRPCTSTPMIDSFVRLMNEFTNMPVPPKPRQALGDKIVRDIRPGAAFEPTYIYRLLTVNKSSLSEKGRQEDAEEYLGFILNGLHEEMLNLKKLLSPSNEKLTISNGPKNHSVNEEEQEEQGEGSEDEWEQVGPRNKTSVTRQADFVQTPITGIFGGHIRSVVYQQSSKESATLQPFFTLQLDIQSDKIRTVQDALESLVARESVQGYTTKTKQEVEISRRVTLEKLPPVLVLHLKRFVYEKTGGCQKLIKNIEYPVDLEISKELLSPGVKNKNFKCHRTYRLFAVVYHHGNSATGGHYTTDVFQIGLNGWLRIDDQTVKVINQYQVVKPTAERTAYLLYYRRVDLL", "method_in_brief": "as §1"}, "[9]": {"target": "T6, USP15 (UniProt Q9Y4E8)", "T6 sequence (whole entry)": "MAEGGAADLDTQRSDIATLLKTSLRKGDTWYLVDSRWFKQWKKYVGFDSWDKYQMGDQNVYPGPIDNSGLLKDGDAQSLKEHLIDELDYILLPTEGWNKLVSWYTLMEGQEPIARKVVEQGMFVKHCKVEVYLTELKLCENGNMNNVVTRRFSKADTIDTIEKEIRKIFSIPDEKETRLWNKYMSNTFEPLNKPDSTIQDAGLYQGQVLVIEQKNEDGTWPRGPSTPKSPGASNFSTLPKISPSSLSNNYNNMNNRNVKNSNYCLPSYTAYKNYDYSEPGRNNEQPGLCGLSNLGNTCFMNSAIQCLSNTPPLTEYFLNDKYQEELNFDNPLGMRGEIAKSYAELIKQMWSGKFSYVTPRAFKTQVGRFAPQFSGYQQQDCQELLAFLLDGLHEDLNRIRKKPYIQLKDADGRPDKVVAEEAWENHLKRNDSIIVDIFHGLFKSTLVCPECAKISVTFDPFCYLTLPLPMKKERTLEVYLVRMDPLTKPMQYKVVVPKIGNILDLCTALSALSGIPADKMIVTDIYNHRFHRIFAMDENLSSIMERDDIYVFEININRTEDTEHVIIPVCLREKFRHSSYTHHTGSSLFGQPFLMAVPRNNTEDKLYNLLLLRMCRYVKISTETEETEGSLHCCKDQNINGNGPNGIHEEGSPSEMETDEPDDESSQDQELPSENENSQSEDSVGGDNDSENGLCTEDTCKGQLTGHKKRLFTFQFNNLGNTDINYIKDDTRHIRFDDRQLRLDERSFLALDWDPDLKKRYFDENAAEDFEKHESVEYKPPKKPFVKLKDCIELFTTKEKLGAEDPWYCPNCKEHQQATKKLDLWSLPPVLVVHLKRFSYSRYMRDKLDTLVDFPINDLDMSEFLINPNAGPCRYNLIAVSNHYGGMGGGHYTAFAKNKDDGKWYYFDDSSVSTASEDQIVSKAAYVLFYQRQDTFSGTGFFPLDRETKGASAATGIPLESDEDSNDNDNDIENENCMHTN", "method_in_brief": "as §1"}, "[10]": {"target": "USP16 (UniProt Q9Y5T5)", "sequence (Q9Y5T5 whole entry, looked up)": "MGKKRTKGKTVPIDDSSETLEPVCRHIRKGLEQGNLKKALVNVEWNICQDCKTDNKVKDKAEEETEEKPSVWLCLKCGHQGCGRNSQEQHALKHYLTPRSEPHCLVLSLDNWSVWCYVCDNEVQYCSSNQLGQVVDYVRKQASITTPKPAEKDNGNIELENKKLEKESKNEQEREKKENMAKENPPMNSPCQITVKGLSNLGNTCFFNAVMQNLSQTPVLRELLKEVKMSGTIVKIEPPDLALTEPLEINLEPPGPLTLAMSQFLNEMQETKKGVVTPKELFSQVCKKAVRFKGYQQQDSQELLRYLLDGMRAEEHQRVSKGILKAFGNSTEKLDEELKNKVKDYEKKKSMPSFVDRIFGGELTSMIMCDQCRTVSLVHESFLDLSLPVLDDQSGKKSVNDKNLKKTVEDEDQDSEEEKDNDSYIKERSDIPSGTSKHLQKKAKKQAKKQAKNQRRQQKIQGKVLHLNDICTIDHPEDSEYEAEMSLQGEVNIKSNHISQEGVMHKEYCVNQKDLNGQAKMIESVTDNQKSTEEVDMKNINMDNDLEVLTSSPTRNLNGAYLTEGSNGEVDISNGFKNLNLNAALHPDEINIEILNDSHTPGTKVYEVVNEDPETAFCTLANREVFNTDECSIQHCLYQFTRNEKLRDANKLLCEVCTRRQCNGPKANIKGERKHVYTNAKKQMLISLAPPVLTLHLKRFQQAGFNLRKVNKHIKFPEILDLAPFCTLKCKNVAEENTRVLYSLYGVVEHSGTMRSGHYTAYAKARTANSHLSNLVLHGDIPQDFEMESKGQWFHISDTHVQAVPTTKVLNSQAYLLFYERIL", "method_in_brief": "as §1"}},
  "note": "Values without a mark were called inactive.",
  "data": [
    {"smiles": "CC1(NC(=O)CCl)CCS(=O)(=O)C1", "note": "(stereo not given)", "values": [
      {"measurement": "log2 ratio of Biotin-Ahx-Ub-VS probe labelling", "setting": "[1]", "result": -0.893},
      {"measurement": "log2 ratio of Biotin-Ahx-Ub-VS probe labelling", "setting": "[2]", "result": "-1.2 (active)"},
      {"measurement": "log2 ratio of Biotin-Ahx-Ub-VS probe labelling", "setting": "[3]", "result": -0.0055},
      {"measurement": "log2 ratio of Biotin-Ahx-Ub-VS probe labelling", "setting": "[4]", "result": 0.0653},
      {"measurement": "log2 ratio of Biotin-Ahx-Ub-VS probe labelling", "setting": "[5]", "result": "-2.03 (active)"},
      {"measurement": "log2 ratio of Biotin-Ahx-Ub-VS probe labelling", "setting": "[6]", "result": -0.392},
      {"measurement": "log2 ratio of Biotin-Ahx-Ub-VS probe labelling", "setting": "[7]", "result": -0.974},
      {"measurement": "log2 ratio of Biotin-Ahx-Ub-VS probe labelling", "setting": "[8]", "result": -0.235},
      {"measurement": "log2 ratio of Biotin-Ahx-Ub-VS probe labelling", "setting": "[9]", "result": -0.845},
      {"measurement": "log2 ratio of Biotin-Ahx-Ub-VS probe labelling", "setting": "[10]", "result": 0.0352}
    ]}
  ]
}
